Source: PubChem BioAssay (EPA / NIEHS)
Results filed as inconclusive are left out. Active and inactive are the calls of the source. Rule for the calls, unless noted: active = hit-call score of the fitted dose curve at least 0.9, where 1 is the maximum; inconclusive = response in the unintended direction; inactive = score below 0.9.

Tests used:
[1] = TOX21_p53_BLA_p2_viability: Viability Assessment in the Tox21 HCT-116 p53 Agonism Beta-lactamase Assay, Phase 2 (AID 2283591);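 note: compound exposure lasted 16 h at 37 °C; actives lower the ATP signal meaning cytotoxicity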
In short: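 HCT116 p53-bla cells, 4000/well, dosed after 5 h plating (217-fold dilution of DMSO stocks) and incubated 16 h at 37C. Viability taken as cellular ATP by CellTiter-Glo luminescence after 30 min RT; signal loss marks cytotoxicity.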

[2] = TOX21_p53_BLA_p3_viability: Viability Assessment in the Tox21 HCT-116 p53 Agonism Beta-lactamase Assay, Phase 3 (AID 2283593);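 note: cells exposed to compound for 16 h before reading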
In short: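 HCT116 cells, 4000/well, dosed 5 h after plating by pin transfer (217-fold dilution from DMSO stock) and incubated 16 h at 37C, 5% CO2. Viability read as ATP luminescence with CellTiter-Glo after 30 min at room temperature.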

[3] = biological target: Cellular tumor antigen p53 (Homo sapiens) (UniProt P04637); assay: TOX21_p53_BLA_p5_ratio: Tox21 HCT-116 p53 Agonism Beta-lactamase Assay, Ratio, Phase 5 (AID 2283599)
In short: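 HCT-116 p53-bla cells (4000/well) plated 5 h, dosed with compound (217-fold DMSO dilution) for 16 h at 37 C; CCF4-AM substrate 2 h at room temperature. Activity is the 460/530 nm emission ratio (405 nm excitation), fitted in gain-of-signal direction versus DMSO.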

[4] = TOX21_p53_BLA_p5_viability: Viability Assessment in the Tox21 HCT-116 p53 Agonism Beta-lactamase Assay, Phase 5 (AID 2283600)
In short: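 Viability is taken from cellular ATP content, measured by luciferase luminescence in the same wells after the beta-lactamase ratio read. Cells are seeded at 4000 per well and exposed to DMSO-dissolved compounds, diluted 217-fold, for 16 h.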

[5] = biological target: Cellular tumor antigen p53 (Homo sapiens) (UniProt P04637); assay: TOX21_p53_BLA_p4_ratio: Tox21 HCT-116 p53 Agonism Beta-lactamase Assay, Ratio, Phase 4 (AID 2283601)
In short: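 HCT-116 p53 beta-lactamase reporter cells (4000/well) preincubated 5 h, then compound (217-fold dilution of DMSO stock) for 16 h at 37C. CCF4-AM substrate added 2 h at room temperature; 460/530 nm emission ratio fitted upward versus DMSO.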

[6] = TOX21_p53_BLA_p4_viability: Viability Assessment in the Tox21 HCT-116 p53 Agonism Beta-lactamase Assay, Phase 4 (AID 2283597);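 note: hits lower the luminescence signal meaning cytotoxicity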
In short: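 Viability is taken as cellular ATP: after 16 h compound exposure of HCT116 cells and a 2 h room-temperature CCF4-AM substrate step, CellTiter-Glo reagent is added and luminescence is measured 30 min later.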

[7] = CCTE_Harrill_HTTr_Viability_MCF7: CCTE's 6-hour Cell Viability Assessment for the High-Throughput Transcriptomics (HTTr) Platform, in MCF-7 cells cultured in DMEM + 10% fetal bovine serum, Harrill Lab (AID 2284010; active = hit-call score of the fitted dose curve at least 0.9, where 1 is the maximum; inactive = score below 0.9)
In short: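 Eight-point concentration series, six-hour exposure. Propidium iodide exclusion imaged to assess membrane integrity as a cytotoxicity readout; bidirectional fitting was done with DMSO as negative control and activity baseline.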

[8] = CCTE_Harrill_HTTr_CellCount_MCF7: CCTE's Cell Proliferation Assessment for the High-Throughput Transcriptomics (HTTr) Platform, Harrill Lab (AID 2284012);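 note: count of Hoechst-stained nuclei per well by high-content imaging in MCF-7 cells; cells exposed to compound for six hours; intended direction is loss of nuclei count meaning fewer cells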
In short: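 For this full-screen endpoint, MCF-7 cultures received eight compound dilutions for six hours. Well nuclei counts from Hoechst imaging were analyzed relative to DMSO.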

[9] = biological target: Cellular tumor antigen p53 (Homo sapiens) (UniProt P04637); assay: TOX21_p53_BLA_p3_ratio: Tox21 HCT-116 p53 Agonism Beta-lactamase Assay, Ratio, Phase 3 (AID 2283596)
In short: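 Cells were seeded at 4000/well, rested 5 h at 37C, then dosed with DMSO compound solutions (217-fold dilution) for 16 h. CCF4-AM substrate was loaded for 2 h at room temperature, and the 460/530 nm emission ratio was fitted for gain of signal versus DMSO.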

Measured: AC50

Cellular tumor antigen p53 (Homo sapiens), sequence (P04637 whole entry, looked up): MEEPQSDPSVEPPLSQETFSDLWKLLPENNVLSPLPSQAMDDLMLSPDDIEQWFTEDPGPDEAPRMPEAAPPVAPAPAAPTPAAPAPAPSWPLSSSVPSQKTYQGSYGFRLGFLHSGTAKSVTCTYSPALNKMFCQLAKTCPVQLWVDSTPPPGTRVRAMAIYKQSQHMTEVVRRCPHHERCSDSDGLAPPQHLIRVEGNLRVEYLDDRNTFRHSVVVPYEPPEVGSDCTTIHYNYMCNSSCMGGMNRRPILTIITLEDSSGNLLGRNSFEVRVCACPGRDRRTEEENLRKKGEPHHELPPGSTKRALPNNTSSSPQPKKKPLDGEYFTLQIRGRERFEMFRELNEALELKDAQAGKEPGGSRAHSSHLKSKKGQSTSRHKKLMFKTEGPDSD

NNC(=O)c1ccccc1
inactive: [1] | [2] | [3] | [4] | [5]

O=[N+]([O-])[O-].[Tl+]
inactive: [1] | [2] | [6] | [4]

C[N+](C)(C)C
inactive: [1] | [2] | [3] | [4]

CCCCCCCC(=O)Cl
inactive: [1] | [2] | [3] | [4] | [5]

CC(C)OS(C)(=O)=O
inactive: [1] | [2] | [3]

COC(=O)c1ccc(CBr)cc1
inactive: [1] | [2] | [6] | [4] | [5]

[Cl-].[Cl-].[Cl-].[Fe+3]
not listed: [3] | [5] | [9]
inactive: all other assays above

CC(=O)O[C@H]1C[C@H](O[C@H]2[C@@H](O)C[C@H](O[C@H]3[C@@H](O)C[C@H](OC4CC[C@@]5(C)[C@H](CC[C@@H]6[C@@H]5CC[C@]5(C)[C@@H](C7=CC(=O)OC7)CC[C@]65O)C4)O[C@@H]3C)O[C@@H]2C)O[C@H](C)[C@H]1O[C@@H]1O[C@H](CO)[C@@H](O)[C@H](O)[C@H]1O (some centres undefined)
active: [1] 99.4 nM | [2] 85.5 nM | [6] 137 nM | [4] 74.9 nM

Cc1cc(C)cc(C(=O)OC2C[C@H]3CC[C@@H](C2)N3C)c1 (some centres undefined)
inactive: [1] | [2] | [6] | [4] | [5]

CSCCCN=C=S
inactive: [1] | [2] | [3] | [4]
active: [9] 20900 nM

C#CCOC(C(=O)OCCN(C)C)(c1ccccc1)c1ccccc1
inactive: [1] | [2] | [6] | [4] | [5]

O=[N+]([O-])c1ccc(Cl)c(Cl)c1Cl
inactive: [1] | [2] | [3] | [4]

COC1=CC(=O)O[C@@H](CCc2ccccc2)C1
not listed: [7] | [8] | [9]
inactive: all other assays above

C=CC[C@]1(O)CC[C@H]2[C@@H]3CCC4=CCCC[C@@H]4[C@H]3CC[C@@]21C
inactive: [1] | [2] | [4]

CC1NCCOC1c1ccccc1 (centres undefined)
inactive: [1] | [2] | [9] | [4] | [5]

CN1[C@@H]2CC[C@H]1CC(OC(=O)c1cc(Cl)cc(Cl)c1)C2 (some centres undefined)
not listed: [7] | [8] | [9]
inactive: all other assays above

O=C(CCl)C(Cl)Cl
active: [6] 6250 nM | [3] 29 µM | [5] 26.1 µM
inactive: [1] | [2] | [4]

O=[N+]([O-])O[C@H]1CO[C@H]2[C@@H]1OC[C@H]2O[N+](=O)[O-]
inactive: [1] | [2] | [9] | [5]

[O]=[Cr](=[O])([OH])[O][Cr](=[O])(=[O])[OH]
active: [1] 15.1 µM [middle of 4 runs] | [2] 11.4 µM [middle of 4 runs] | [6] 18.4 µM [middle of 4 runs] | [3] 13.2 µM [middle of 4 runs] | [4] 28.1 µM [middle of 4 runs] | [5] 13.6 µM [middle of 4 runs]

Cl
not listed: [3] | [5] | [9]
inactive: all other assays above

Nc1ccccc1C(=O)O
not listed: [6] | [7] | [8]
inactive: all other assays above

CC(Cl)(Cl)Cl
inactive: [1] | [2] | [3]

CC(C)C(Nc1ccc(C(F)(F)F)cc1Cl)C(=O)OC(C#N)c1cccc(Oc2ccccc2)c1 (centres undefined)
active: [9] 87300 nM
inactive: [1] | [2] | [3] | [5]

N#C/C(N)=C(/N)C#N
inactive: [1] | [2] | [9] | [4] | [5]

C=CC(=O)OCC(C)C
inactive: [1] | [2] | [3] | [4] | [5]

C[C@]12CC[C@H]3[C@@H](CCC4=CC(=O)CC[C@@]43C)[C@@H]1CC[C@@H]2OC(=O)CCc1ccccc1
inactive: [1] | [2] | [6] | [3] | [4]

CC(=O)O[C@H]1C[C@H](O[C@H]2[C@@H](O)C[C@H](O[C@H]3[C@@H](O)C[C@H](OC4CC[C@@]5(C)C(CC[C@@H]6[C@@H]5CC[C@]5(C)[C@@H](C7=CC(=O)OC7)[C@@H](O)C[C@]65O)C4)O[C@@H]3C)O[C@@H]2C)O[C@H](C)[C@H]1O[C@@H]1O[C@H](CO)[C@@H](O)[C@H](O)[C@H]1O (some centres undefined)
active: [1] 463 nM | [2] 683 nM | [6] 582 nM | [4] 473 nM

CC=C(CC)C(=O)NC(N)=O
inactive: [1] | [2] | [6] | [4] | [5]

CCOC(=O)c1cn2nc(OP(=S)(OCC)OCC)cc2nc1C
inactive: [1] | [2] | [6] | [4]

CC(C)CCCCCOC(=O)c1ccccc1C(=O)OCCCCCC(C)C
inactive: [1] | [2] | [6] | [5]

CCCCCCCCCCCCCCCCCC(=O)O
inactive: [1] | [2] | [6] | [4]

O=C(CCCN1CCC(n2c(=O)[nH]c3ccccc32)CC1)c1ccc(F)cc1
inactive: [1] | [2] | [6] | [5]

CCCOC(=O)Cc1ccc(OCC(=O)N(CC)CC)c(OC)c1
inactive: [1] | [2] | [6] | [5]

CCCN(CCC)C(=O)Cc1c(-c2ccc(Cl)cc2)nc2ccc(Cl)cn12
inactive: [1] | [2] | [6] | [4] | [5]

O=C(OCCN1CCCCC1)C(O)(c1ccccc1)c1ccccc1
active: [2] 42400 nM
inactive: [1] | [9] | [5]
